Source: PubChem BioAssay
The source made the active and inactive calls.

Columns and labels:
Albumin (Bos taurus) = Albumin (Bos taurus) (UniProt P02769); assay: compounds binding labelled BSA control protein – biochemical, small-molecule microarray, Alexa647 label, 635/667 nm fluorescence, artefact control for SMM control protein annotation, profiling panel (AID 1118); conditions: BSA-A647 binding, fluorescence 635 nm, higher = more signal;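 note: score merges 667 nm emission intensity and signal-to-noise per printed compound spot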
[1] = probe aXIP binding to arrayed compounds – biochemical, NeuroSMM set, 635/667 nm fluorescence, primary screen (AID 1119); conditions: small-molecule microarray, higher = more signal, called active from +8 up or from −8 down;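 note: probe is the protein aXip251-270 applied at 1 µg/mL to compound-printed slides; binding of probe to printed compounds measured as 667 nm fluorescence plus signal to noise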
[2] = probe aNOTCH3 binding on compound microarray – biochemical, small-molecule microarray, 635/667 nm fluorescence, primary screen (AID 1120); conditions: higher = more signal;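 note: probe is a biotin-tagged antibody raised against NOTCH3 rather than NOTCH3 protein; score merges spot fluorescence near 667 nm with spot signal to noise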
[3] = probe aNOTCH2 binding on compound microarray – biochemical, small-molecule microarray, 635/667 nm fluorescence, primary screen (AID 1121); conditions: higher = more signal;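 note: score merges feature fluorescence read at 667 nm with its signal to noise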
[4] = target: Carbonic anhydrase 2 (Homo sapiens) (UniProt P00918); assay: compounds binding carbonic anhydrase 2 – biochemical, small-molecule microarray, Alexa647-labelled CAII, profiling panel (AID 1122); conditions: CAII-A647 binding fluorescence, higher = more signal
[5] = COS7 lysate on small-molecule microarray, probe aHis, 635 nm (AID 1123); conditions: COS7 cell lysate, fluorescence, higher = more signal;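 note: z-score combines 667nm fluorescence intensity with signal-to-noise per printed compound spot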
[6] = probe aLAP1 signal on lysate-treated microarray – cell lysate, small-molecule microarray, COS7 lysate, primary screen (AID 1124); conditions: probe aLAP1, fluorescence, higher = more signal;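 note: lysate comes from COS7 cells expressing LAP1 and is applied at 0.3 µg/mL; score merges spot fluorescence near 667 nm with signal-to-noise over triplicate slides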
Sam68 (KHDRBS1) = assay: compounds binding KHDRBS1 protein – biochemical, small-molecule microarray, 635 nm fluorescence, primary screen (AID 1125); conditions: higher = more signal;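 note: score merges 667 nm channel intensity with signal to noise over triplicate slides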
[7] = test system: Chordin-like protein 2 (CHRDL2); assay: compounds binding chordin-like 2 – biochemical, small-molecule microarray, 635 nm fluorescence, primary screen (AID 1126); conditions: fluorescence 635 nm, higher = more signal;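 note: printed compound slides probed with Chrdl2 protein at 4 µg/mL for 1 h at 4 C; score merges 667 nm emission intensity with signal to noise over three replicate slides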
[8] = target: Concanavalin-A (Canavalia ensiformis) (UniProt P02866); assay: compounds binding concanavalin A lectin – biochemical, small-molecule microarray, Alexa647 label, 635 nm, artefact control for SMM control protein annotation, primary screen (AID 1127); conditions: ConA-A647 binding fluorescence, higher = more signal;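 note: z combines 667 nm emission intensity with signal-to-noise across three replicate slides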
[9] = compounds binding Alexa647 anti-His antibody – biochemical, small-molecule microarray, 635 nm fluorescence, artefact control for SMM control protein annotation, primary screen (AID 1128); conditions: higher = more signal;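 note: score merges feature fluorescence with signal-to-noise for each printed compound spot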
[10] = test system: Human papillomavirus type 1a E7 protein (residues 1-88); assay: HPV1a E7 small-molecule binders, primary screen, biochemical, small-molecule microarray, residues 1-88, 635 nm (AID 1129); conditions: small-molecule microarray binding, fluorescence 635 nm; higher = more signal
[11] = target: Focal adhesion kinase 1 (Homo sapiens) (UniProt Q05397); assay: PTK2 protein binding on printed compound slides – biochemical, small-molecule microarray, 635/667 nm fluorescence, BSA, DTT, primary screen (AID 1130); conditions: 635 nm fluorescence, higher = more signal;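 note: composite of spot emission at 667 nm and signal to noise over triplicate slides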
[12] = test system: Fibrinogen (Alexa647-labelled); assay: Alexa647-fibrinogen binding to printed small molecules – biochemical, small-molecule microarray, 635/667 nm fluorescence, artefact control for SMM control-protein annotation, profiling panel (AID 1131); conditions: fibrinogen-A647 binding fluorescence, higher = more signal;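 note: z-score merges 667 nm fluorescence with per-spot signal-to-noise over triplicate slides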
[13] = target: Follistatin (Homo sapiens) (UniProt P19883); assay: FST protein binding to printed compounds – biochemical, small-molecule microarray, 635/667 nm fluorescence, primary screen (AID 1132); conditions: 635 nm fluorescence, higher = more signal
[14] = target: Fibroblast growth factor 2 (Homo sapiens) (UniProt P09038); assay: basic fibroblast growth factor binding to printed compounds – biochemical, small-molecule microarray, 635/667 nm fluorescence, primary screen (AID 1133); conditions: FGF2, fluorescence 635/667, higher = more signal
[15] = JC-1 mitochondrial potential readout, lung cancer cells – cell-based, A549, JC-1 fluorescence, basal, 24 h, 100 nL, profiling panel (AID 1138); conditions: higher = more signal;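 note: A549 lung adenocarcinoma cells under basal conditions with no added stimulus; test concentration not given here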
Lefty1 = Lefty1 protein binding to printed compounds – biochemical, small-molecule microarray, 635/667 nm fluorescence, primary screen (AID 1139); conditions: fluorescence 635/667, higher = more signal
[16] = test system: wheat germ agglutinin (Triticum aestivum), Alexa647-labelled; assay: Alexa647-WGA lectin binding to printed small molecules – biochemical, small-molecule microarray, 635/667 nm fluorescence, artefact control for SMM control-protein annotation, profiling panel (AID 1140); conditions: WGA-A647 binding, 635 nm fluorescence, higher = more signal;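 note: score merges 667 nm feature emission with signal to noise over triplicate slides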
[17] = target: Luciferin 4-monooxygenase (Photinus pyralis) (UniProt P08659); assay: inhibition of purified Photinus pyralis luciferase – biochemical, luminescence, purified enzyme, 2006 set, primary screen (AID 1141); conditions: purified firefly luciferase, SteadyGlo luminescence, 30 min; higher = more signal, called active from +8 up or from −8 down;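 note: cell-free assay with purified firefly luciferase at 100 ng per well in PBS; test concentration not given here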
Chain of Luciferin 4-monooxygenase (Photinus pyralis) (P08659 whole entry, looked up): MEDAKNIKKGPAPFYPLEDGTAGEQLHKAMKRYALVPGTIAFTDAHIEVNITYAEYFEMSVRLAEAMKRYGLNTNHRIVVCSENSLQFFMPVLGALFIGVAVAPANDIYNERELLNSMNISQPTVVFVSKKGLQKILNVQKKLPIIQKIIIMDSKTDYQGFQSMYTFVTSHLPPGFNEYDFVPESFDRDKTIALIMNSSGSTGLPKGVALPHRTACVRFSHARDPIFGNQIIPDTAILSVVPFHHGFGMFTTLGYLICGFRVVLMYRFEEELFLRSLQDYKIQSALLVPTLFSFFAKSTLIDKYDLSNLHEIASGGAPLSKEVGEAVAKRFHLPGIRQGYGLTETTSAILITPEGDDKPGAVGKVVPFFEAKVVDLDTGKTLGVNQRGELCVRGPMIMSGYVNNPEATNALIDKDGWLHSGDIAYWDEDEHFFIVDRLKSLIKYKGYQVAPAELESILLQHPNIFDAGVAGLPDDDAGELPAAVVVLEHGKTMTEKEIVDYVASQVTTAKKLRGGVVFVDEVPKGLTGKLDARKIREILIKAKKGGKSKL

Chain of Concanavalin-A (Canavalia ensiformis) (P02866 whole entry, looked up): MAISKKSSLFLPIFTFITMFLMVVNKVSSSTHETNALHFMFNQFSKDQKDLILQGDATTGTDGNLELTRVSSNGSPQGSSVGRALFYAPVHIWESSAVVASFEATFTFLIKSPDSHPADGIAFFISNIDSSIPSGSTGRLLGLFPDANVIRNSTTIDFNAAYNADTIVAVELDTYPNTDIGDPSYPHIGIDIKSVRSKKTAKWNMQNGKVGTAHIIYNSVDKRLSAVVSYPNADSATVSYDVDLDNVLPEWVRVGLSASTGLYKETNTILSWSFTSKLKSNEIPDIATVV
Chain of Fibroblast growth factor 2 (Homo sapiens) (P09038 whole entry, looked up): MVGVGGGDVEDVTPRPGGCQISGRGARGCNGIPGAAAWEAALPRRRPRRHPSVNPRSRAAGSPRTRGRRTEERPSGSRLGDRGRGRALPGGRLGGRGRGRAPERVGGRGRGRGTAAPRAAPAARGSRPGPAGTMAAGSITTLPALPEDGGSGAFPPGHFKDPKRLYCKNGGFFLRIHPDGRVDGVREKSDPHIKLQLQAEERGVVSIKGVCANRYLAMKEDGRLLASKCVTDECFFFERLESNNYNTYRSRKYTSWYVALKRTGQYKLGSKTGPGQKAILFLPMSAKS
Chain of Albumin (Bos taurus) (P02769 whole entry, looked up): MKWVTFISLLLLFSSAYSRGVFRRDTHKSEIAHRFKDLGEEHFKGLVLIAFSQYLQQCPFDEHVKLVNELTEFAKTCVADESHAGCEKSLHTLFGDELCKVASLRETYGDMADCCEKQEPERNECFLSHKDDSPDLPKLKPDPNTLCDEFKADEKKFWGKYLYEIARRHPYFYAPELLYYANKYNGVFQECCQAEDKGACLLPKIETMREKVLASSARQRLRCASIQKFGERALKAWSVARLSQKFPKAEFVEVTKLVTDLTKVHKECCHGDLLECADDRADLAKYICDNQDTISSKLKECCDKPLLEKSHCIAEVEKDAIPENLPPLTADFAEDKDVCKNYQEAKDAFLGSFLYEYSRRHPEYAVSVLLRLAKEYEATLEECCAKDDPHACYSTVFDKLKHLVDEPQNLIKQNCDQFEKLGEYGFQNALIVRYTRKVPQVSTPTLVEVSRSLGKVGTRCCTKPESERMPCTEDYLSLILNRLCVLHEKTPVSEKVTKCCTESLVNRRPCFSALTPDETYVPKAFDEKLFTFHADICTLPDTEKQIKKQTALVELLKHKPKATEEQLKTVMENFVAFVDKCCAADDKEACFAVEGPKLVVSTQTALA
Chain of Follistatin (Homo sapiens) (P19883 whole entry, looked up): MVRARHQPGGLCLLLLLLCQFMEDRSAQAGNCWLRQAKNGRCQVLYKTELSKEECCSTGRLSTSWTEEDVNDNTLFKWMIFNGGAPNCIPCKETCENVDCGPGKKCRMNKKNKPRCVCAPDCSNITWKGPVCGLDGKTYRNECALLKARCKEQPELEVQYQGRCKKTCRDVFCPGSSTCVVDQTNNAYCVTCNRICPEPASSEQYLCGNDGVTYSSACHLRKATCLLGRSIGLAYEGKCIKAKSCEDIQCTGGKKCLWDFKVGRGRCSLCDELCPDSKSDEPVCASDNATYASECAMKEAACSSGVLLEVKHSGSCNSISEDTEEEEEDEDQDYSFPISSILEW
Chain of Focal adhesion kinase 1 (Homo sapiens) (Q05397 whole entry, looked up): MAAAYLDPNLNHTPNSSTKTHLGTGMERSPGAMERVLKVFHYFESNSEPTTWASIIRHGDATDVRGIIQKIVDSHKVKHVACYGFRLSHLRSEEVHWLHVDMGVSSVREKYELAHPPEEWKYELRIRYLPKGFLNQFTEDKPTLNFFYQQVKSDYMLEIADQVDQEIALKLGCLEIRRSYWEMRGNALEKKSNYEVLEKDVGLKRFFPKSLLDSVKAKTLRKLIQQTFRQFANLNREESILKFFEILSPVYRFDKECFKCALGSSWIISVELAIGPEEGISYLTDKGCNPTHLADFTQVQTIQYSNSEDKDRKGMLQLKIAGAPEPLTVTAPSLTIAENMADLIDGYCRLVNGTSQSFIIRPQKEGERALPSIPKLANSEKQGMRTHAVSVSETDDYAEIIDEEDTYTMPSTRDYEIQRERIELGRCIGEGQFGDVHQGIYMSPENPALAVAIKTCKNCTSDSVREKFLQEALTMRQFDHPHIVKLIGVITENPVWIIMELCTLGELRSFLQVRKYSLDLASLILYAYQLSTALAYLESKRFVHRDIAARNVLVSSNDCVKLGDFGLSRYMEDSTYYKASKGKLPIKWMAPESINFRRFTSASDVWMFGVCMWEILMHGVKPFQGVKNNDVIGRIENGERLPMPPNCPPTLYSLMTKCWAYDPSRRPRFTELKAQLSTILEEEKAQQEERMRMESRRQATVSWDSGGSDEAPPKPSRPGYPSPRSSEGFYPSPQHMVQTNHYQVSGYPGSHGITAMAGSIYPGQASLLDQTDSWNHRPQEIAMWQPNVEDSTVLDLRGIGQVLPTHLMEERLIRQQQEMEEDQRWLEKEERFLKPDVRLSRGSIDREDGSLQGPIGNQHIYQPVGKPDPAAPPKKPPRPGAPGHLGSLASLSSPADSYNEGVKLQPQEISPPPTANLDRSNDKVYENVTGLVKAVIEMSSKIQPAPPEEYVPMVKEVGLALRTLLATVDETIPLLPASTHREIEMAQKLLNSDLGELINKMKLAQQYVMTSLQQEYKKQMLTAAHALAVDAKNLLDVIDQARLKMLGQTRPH

| Structure (SMILES) | composite z-score (Albumin (Bos taurus)) | composite Z-score [1] | composite z-score [2] | composite z-score [3] | composite z-score [4] | composite z-score [5] | composite z-score [6] | composite z-score (Sam68 (KHDRBS1)) | composite z-score [7] | composite z-score [8] | composite z-score [9] | composite z-score [10] | composite z-score [11] | composite z-score [12] | composite z-score [13] | composite z-score [14] | z-score [15] | composite z-score (Lefty1) | composite z-score [16] | z-score [17] |
| --- | --- | --- | --- | --- | --- | --- | --- | --- | --- | --- | --- | --- | --- | --- | --- | --- | --- | --- | --- | --- |
| C=CCNC(=O)[C@@H]1[C@H]2C(=O)O[C@H](c3ccccc3)[C@H](c3ccccc3)N2[C@H](c2ccccc2OCCO)[C@@]12C(=O)Nc1ccc(C#CCCO)cc12 | -0.162 | -0.433 (inactive) | -0.0302 | -0.147 | 0.675 | 0.71 | 0.452 | 0.826 | 1.13 | 1.15 | 0.169 | 0.723 | 0.415 | 0.862 | 1.43 | 1.62 | 0.861 | 1.32 | 0.5 | 0.467 (inactive) |
| [N-]=[N+]=Nc1ccccc1C[C@]1(C(=O)NCCN2CCOCC2)COC(c2ccc(OCCCO)cc2)=N1 | 0.18 | -0.34 (inactive) | -0.0745 | 0.0328 | 0.348 | 1.87 | 1.26 | 1.15 | 0.376 | 1.1 | 1.34 | 1.26 | 0.696 | 0.649 | 1.02 | 1.04 | 2.08 | -0.494 | 0.607 | -2.91 (inactive) |
| N#Cc1ccc(NN2C(C(O)c3ccc(Br)cc3)C=CC3C(=O)N(c4ccccc4)C(=O)C32)cc1 (stereo not given) | 0.539 | 0.718 (inactive) | 0.43 | 0.357 | 0.721 | 3.24 | 1.35 | 0.83 | 0.195 | 1.07 | 1.28 | 1.18 | 0.633 | 0.561 | 0.873 | 0.127 | 0.494 | -0.0682 | 1.49 | -0.517 (inactive) |
| COCCOC(=O)N1C(=O)[C@@]2(c3ccccc31)[C@H](c1ccc(O)cc1)N1[C@H](c3ccccc3)[C@H](c3ccccc3)OC(=O)[C@H]1[C@@H]2C(=O)N1CCN(c2ncccn2)CC1 | 0.397 | 0.0692 (inactive) | -0.0014 | 0.0456 | 0.202 | 1.83 | 1.03 | 1.2 | 0.375 | 0.928 | 0.682 | 1.14 | 0.666 | 0.244 | 1.04 | 1.43 | -0.727 | 0.806 | 0.026 | 0.504 (inactive) |
| CCCC1(C(=O)OC)C=C2C(=C(C)C(=O)C2C)CN1 (stereo not given) | -0.15 | 0.931 (inactive) | 0.0416 | -0.0936 | 0.664 | 1.24 | -0.293 | -0.406 | -0.027 | -2.2 | 2.81 | -0.0152 | 0.0853 | 0.892 | 0.503 | -0.343 | 0.511 | -0.451 | 0.594 | 2.26 (inactive) |
| C=C[C@H]1C(C(=O)OCC)=CC[C@@H](c2ccccc2)N1S(=O)(=O)c1ccc(C)cc1 | 0.644 | -0.176 (inactive) | 0.382 | -0.0345 | 0.627 | 1.67 | 0.516 | 1.1 | 0.218 | 0.789 | 1.53 | 1.22 | 0.736 | 0.964 | 1.2 | 0.0703 | 3.33 | 0.325 | 0.677 | 0.26 (inactive) |
| O=C(Cc1ccccc1)[C@H]1C2C=CCCC(c3ccccc3)=C2CN1Cc1ccccc1 (stereo not given in full) | -0.567 | -0.041 (inactive) | -0.166 | -0.179 | -0.302 | -0.328 | 0.0448 | -0.299 | 0.23 | -0.22 | -0.162 | -0.304 | -0.241 | -0.0983 | 0.436 | 0.869 | 1.77 | -0.519 | -0.394 | -1.06 (inactive) |
| COc1ccc([Si](C)(C)[C@H]2[C@H](CC(=O)N3Cc4ccccc4C[C@H]3CO)O[C@@]3(C(=O)N(Cc4ccc(N5CCOC5=O)cc4)c4ccccc43)[C@@H]2C)cc1 | -0.153 | 0.949 (inactive) | -0.0106 | -0.0249 | 0.444 | 0.591 | 0.246 | 1.33 | 1.32 | 1.05 | 1.14 | 0.923 | 0.109 | 0.339 | 1.32 | 1.39 | 0.516 | 1.22 | 0.396 | -0.246 (inactive) |
| COc1cc(NN2C(C(O)c3ccc(N(C)C)cc3)C=CC3C(=O)N(c4ccccc4)C(=O)C32)cc(OC)c1OC (stereo not given) | 0.353 | 0.785 (inactive) | 0.448 | 0.0606 | 0.192 | 0.68 | -0.196 | 0.913 | -0.148 | 0.0693 | 0.555 | 1.03 | 0.0507 | 0.945 | 1.22 | -0.223 | 0.0531 | 0.0646 | 0.885 | 0.11 (inactive) |
| Cc1ccc(S[C@]2(C(=O)NCc3ccccc3)CC(=O)N(C3CCCCC3)[C@@H]2c2ccc(CO)cc2I)cc1 | 0.0863 | -0.0202 (inactive) | 0.0301 | -0.133 | 0.459 | 2.13 | 0.658 | 1.23 | 0.338 | 1.14 | 0.731 | 0.872 | 0.25 | 0.773 | 0.382 | 0.904 | 1.3 | -0.0294 | 0.68 | -0.421 (inactive) |
| CC(C)N1C(=O)c2ccccc2[C@@H](C(=O)NCCN2CCOCC2)[C@@H]1c1ccc(CO)cc1 | 0.466 | 1.62 (inactive) | -0.313 | -0.155 | 0.786 | -0.735 | -0.523 | -1.21 | -1.51 | -0.538 | 1.3 | -0.736 | -0.378 | -1.99 | -0.0463 | -1.57 | 0.156 | -0.786 | -1.23 | 0.128 (inactive) |
| CCN(CC)c1ccc(N2CC=CC34O[C@@H]5/C=C\CCCOC(=O)C5[C@H]3C(=O)N(C(C)CO)[C@@H]4C2=O)cc1 (stereo not given in full) | 0.288 | -0.463 (inactive) | -0.0647 | -0.0862 | 0.732 | 0.121 | 0.248 | 0.11 | 0.259 | -0.529 | -0.556 | -0.107 | -0.294 | -0.158 | 0.077 | 0.305 | 1.18 | -0.0464 | -0.0344 | -1.38 (inactive) |
| CO[C@H]1O[C@H](CO)[C@@H](OC(=O)Nc2ccc3c(c2)OCO3)[C@H](OC(=O)Nc2ccc3c(c2)OCO3)[C@@H]1OC(=O)Nc1ccc2c(c1)OCO2 | 0.792 | 0.871 (inactive) | 0.0789 | -0.0349 | 0.572 | 2.51 | 0.943 | 1.31 | 0.12 | 0.954 | 1.67 | 1.3 | 0.347 | 1 | 0.997 | 0.366 | 0.0347 | 0.484 | 0.682 | -9.67 (active) |
| NC(=O)NCC#Cc1ccc2c(c1)[C@]1(C(=O)N2)[C@H](C(=O)N2CCN(c3ncccn3)CC2)[C@H]2C(=O)O[C@H](c3ccccc3)[C@H](c3ccccc3)N2[C@@H]1c1ccc(O)cc1 | 0.151 | 0.953 (inactive) | 0.856 | -0.0149 | 0.304 | 0.817 | 0.102 | 1.2 | 0.864 | 0.721 | 1.43 | 1.14 | 0.244 | 0.768 | 1.37 | 1.3 | -0.982 | 0.36 | 0.542 | -0.598 (inactive) |
| O=C(NCCN1CCOCC1)[C@@H]1c2ccccc2C(=O)N(Cc2ccccc2Cl)[C@H]1c1ccc(CO)cc1 | -0.281 | 0.239 (inactive) | -0.224 | -0.0986 | 0.667 | 0.0465 | 1.67 | -0.721 | -0.761 | -1.19 | -1.29 | -0.867 | 0.0685 | -0.542 | -0.163 | -0.976 | 1.79 | -1.19 | 0.0616 | 0.645 (inactive) |
| CC1CC/C=C\[C@H]2OC34C=CCN(C(C)C)C(=O)[C@H]3N(CCO)C(=O)[C@@H]4C2C(=O)O1 (stereo not given in full) | -0.935 | -0.0467 (inactive) | -0.312 | -0.125 | 0.933 | -0.31 | 0.492 | -0.175 | -1.26 | -1.8 | -0.567 | -0.724 | -0.301 | -1.41 | -1.27 | -1.03 | 0.193 | -0.445 | -0.748 | -0.886 (inactive) |
